# Screening results as filed in PubChem.
# Shown are actives, neighbours in structure and some others; about 1.5% of the full set was active somewhere.
# E coli Lon inh: inhibitors of E. coli Lon protease, primary screen, biochemical, fluorescence polarization; purified E. coli Lon protease; inhibition, % at 7.94 µM; 360,000 compounds, 0.42% hits; in the data active means inhibition above about 13%, passing the limit was not always enough;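 further: 0% = enzyme with probe and DMSO and 100% = no enzyme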
# GLD-1 TGE inh: GLD-1/TGE RNA complex disruptors, primary screen, biochemical, fluorescence polarization; Female germline-specific tumor suppressor gld-1 (Caenorhabditis elegans), Q17339; 320,000 compounds, 0.44% hits; AID 2280, 2010; purified GLD-1 + fluorescein TGE RNA; inhibition, % at 5.96 µM;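 active means percent inhibition above a per-plate cutoff, the plate mean of test compounds plus 3 SD, cut at about 30% in these data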;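 further: 0% = DMSO wells with GLD-1 and probe and 100% = wells lacking GLD-1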
# Target sequence (Q17339 whole entry, looked up): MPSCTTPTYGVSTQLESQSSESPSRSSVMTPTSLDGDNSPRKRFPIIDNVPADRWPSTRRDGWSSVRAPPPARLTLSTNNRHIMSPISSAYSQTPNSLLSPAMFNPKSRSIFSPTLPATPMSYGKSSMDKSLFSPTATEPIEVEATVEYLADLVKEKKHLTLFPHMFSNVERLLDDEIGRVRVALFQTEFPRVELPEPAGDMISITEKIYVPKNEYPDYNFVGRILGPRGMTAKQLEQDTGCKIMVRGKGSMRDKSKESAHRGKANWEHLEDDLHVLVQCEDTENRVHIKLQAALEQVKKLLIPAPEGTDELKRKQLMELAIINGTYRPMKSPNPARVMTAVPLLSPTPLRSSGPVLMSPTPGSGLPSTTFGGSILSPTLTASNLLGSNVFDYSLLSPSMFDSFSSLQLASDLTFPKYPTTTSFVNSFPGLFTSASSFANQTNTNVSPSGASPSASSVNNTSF
# MCL1 BIM primary: inhibitors of MCL1 binding to BIM-BH3, primary screen, biochemical, fluorescence polarization; GST-MCL1 / FITC-Bim-BH3 fluorescence polarization; inhibition, % at 10.9 µM; 320,000 compounds, 0.68% hits; AID 2057, 2009;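 active means inhibition above the mean inhibition of all tested compounds plus 3 SD, set per campaign, cut at about 40% in these data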;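 further: 0% = DMSO wells and 100% = unlabeled Bim-BH3 peptide control; higher means more loss of mP so more displacement of Bim peptide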
# EBV gp42 block: Epstein-Barr virus gp42 inhibitors, primary screen, biochemical, uHTS, fluorescence polarization; Glycoprotein 42 (Epstein-Barr virus (strain AG876)), Q1HVG2; 220,000 compounds, 0.42% hits; inhibition, % (tested at 21.74 µM); Fluorescence polarization binding assay, mP read-out; in the data active means inhibition above about 50%
# Bcl-xL primary: inhibitors of human Bcl-xL, primary screen, biochemical, fluorescence polarization, HTS; Bcl-2-like protein 1 (Homo sapiens), Q07817; GST-Bcl-xL / FITC-Bim BH3 peptide fluorescence polarization; inhibition, % at 10.9 µM; 320,000 compounds, 0.7% hits;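 active means inhibition above the mean of all tested compounds plus 3 SD, cutoff set per campaign, cut at about 30% in these data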;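 further: 0% = DMSO wells and 100% = unlabeled Bim-BH3 peptide competitor; inhibitors lower millipolarization by displacing the labeled peptide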
# MEX-5 binding: MEX-5 zinc finger RNA-binding disruptors – biochemical, C. elegans, fluorescence polarization, MLPCN library, primary screen. AID 1832, 2009. 300,000 compounds, 0.38% hits. activity score (negative = inhibition of binding), % at 10 µM. MEX-5/FITC-TCR2 RNA binding; hits give low values. Zinc finger protein mex-5 (Caenorhabditis elegans), Q9XUB2;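 active means inhibition past about -25% in most replicates, and total fluorescence under double the plate's negative control median, limit read from the data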;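 further: 0% = DMSO and -100% = 5 µM competing unlabeled TCR2 RNA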
# E coli Lon conf: E. coli Lon protease inhibitor retest, confirmation, biochemical, fluorescence polarization. 1,400 compounds, 31% hits. AID 602230, 2012. purified E. coli Lon. inhibition, % at 7.94 µM. shares compounds with E coli Lon inh; in the data active means inhibition above about 16%;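 further: 0% = enzyme with probe and DMSO and 100% = no enzyme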
# * = called active by the depositor; . = no result given; + = active, no number.
SMILES,E coli Lon inh,GLD-1 TGE inh,MCL1 BIM primary,EBV gp42 block,Bcl-xL primary,MEX-5 binding,E coli Lon conf
Cc1cc(C)n(CC(=O)NNC(=O)COc2ccc(Br)cc2F)n1,2,9,.,.,.,.,.
N=c1c(S(=O)(=O)c2ccccc2)cc2c(=O)n3ccccc3nc2n1C1CCCCC1,-9,.,.,.,.,.,.
Cc1ccc(C(=O)NCC(c2ccc(F)cc2)N2CCOCC2)cc1 (stereo not drawn),6,8,-15,-15,-5,-2,.
COc1ccc(C=Nc2cccnc2N)cc1,+,64*,45*,.,46*,1,-14
N#C/C(=C\C=C\c1ccccc1[N+](=O)[O-])C(=O)NC1CCCCC1,-4,-3,5,-15,5,5,.
COc1ccc(CNCC(O)(c2ccc(Cl)cc2)c2ccc(Cl)cc2)cc1,48*,2,0,-24,-3,2,-1
O=C(CN1C(=O)c2ccccc2C1=O)c1ccccc1,-4,-8,-5,-15,-1,-1,.
COc1ccc(-c2c(NC(=O)CC(C)C)n(C)c3ccccc3c2=O)cc1OC,-9,-3,5,.,2,-1,.
N#Cc1c(NCCCO)nc(-c2ccccc2)c2c1CCCC2,14*,3,4,-10,3,0,-3
CN1CCN(C(=O)c2ccc3c(c2)N(Cc2ccccc2F)C(=O)c2ccccc2S3=O)CC1 (stereo not drawn),16*,-6,1,.,-1,0,6
CC[C@]12C(=O)N(C)C[C@H]([C@@H]3C(=O)N(Cc4ccccc4)C(=O)[C@@H]31)N2C(=O)c1ccccc1,-4,.,.,.,.,.,.
Cc1nccc(-c2cccc(NC(=O)c3ccccc3Cl)c2)n1,-8,-1,-3,-10,3,1,.
O=C1CC(C(=O)Nc2ccccc2C(=O)O)C(c2ccccc2)O1 (stereo not drawn),19*,-4,4,3,5,-1,-12
O=C(Cn1ccc2ccccc2c1=O)NCC(=O)N1CCN(c2ccc(F)cc2)CC1,23*,-4,8,.,9,-2,2
COc1cccc(NC(=O)COC(=O)c2ccccc2C(=O)N2CCN(c3ccccc3)CC2)c1,16*,44*,50*,5,49*,-3,7
COc1ccc(/C=C2/SC(=O)N(CCNC(=O)C3CC(=O)N(Cc4ccccc4)C3)C2=O)cc1 (stereo not drawn),0,.,.,.,.,.,.
COc1cc(NC(=O)c2ccccc2F)ccc1NC(=O)c1cc2ccccc2o1,16*,.,.,.,.,-1,3
CC1(C)CC(O)CC(C)(C)N1CC(O)COCc1ccccc1 (stereo not drawn),0,3,3,.,6,3,.
Cc1cc(C)c(S(=O)(=O)Nc2ccc(Cl)cn2)c(C)c1,-4,8,10,.,3,3,.
COCCn1c(SCC(=O)NC2CC2)nnc1-c1ccc(Cl)cc1,-11,7,-11,.,-3,.,.
O=C(CCc1nc2ccccc2[nH]1)Nc1ccccc1F,14*,0,4,-14,0,3,0
COc1ccc(NC(=O)CN(C)C(=O)CCc2c[nH]c3ccccc23)cc1,32*,3,-2,.,3,-1,16
COC(=O)c1ccccc1NC(=O)N[C@@H](C)C(=O)OC,16*,4,10,4,3,2,1
O=C1c2cccc3cc([N+](=O)[O-])cc(c23)C(=O)N1CCN1CCCC1,87*,.,.,4,.,-7,47*
Cc1ccc(SCCC(=O)Nc2ccccc2C(=O)NC(C)C)cc1,69*,4,7,4,8,-1,15
